{"source": "PubChem BioAssay", "key": {"[1]": {"assay": "blockers of polyQ-driven CASP3 activation – cell-based (AID 1583)", "details": "polyglutamine-induced caspase-3 activation, cell assay; stronger effect = higher value;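 tested at 10 µM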"}, "[2]": {"assay": "yeast 75Q aggregation reduction – 75Q-TubU reporter (AID 1593)", "details": "Yeast 75Q polyglutamine aggregation reporter"}, "[3]": {"assay": "restoration of touch response, mutant HTT neurons – whole organism, C. elegans mechanosensory neurons, N-terminal huntingtin (AID 1599)", "details": "C. elegans polyQ-huntingtin mechanosensory neurons, stronger effect = higher value"}, "[4]": {"assay": "blockers of cytochrome c efflux from mitochondria – biochemical, purified mitochondria (AID 1603);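 note: mouse liver mitochondria challenged with calcium chloride; signal normalized to the plate average as 100%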", "details": "stronger effect = lower value"}, "[5]": {"assay": "polyglutamine aggregate formation blockers (AID 1604)", "details": "polyglutamine-induced protein aggregation inhibition assay; stronger effect = higher value; tested at 2.5 µM"}, "[6]": {"assay": "glutamate transport activators, MN-1 cells, MN-1 cell line (AID 1612);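 note: tested at 1 µM final; 0% = mean of DMSO vehicle wells on each plate; positive means more glutamate uptake than control and negative means less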", "details": "MN-1 motor neuron cells, stronger effect = higher value"}, "[7]": {"assay": "75Q-TubH aggregate inhibition, S. cerevisiae, yeast (AID 1616)", "details": "S. cerevisiae 75Q-TubH polyglutamine aggregation suppression; stronger effect = higher value"}, "[8]": {"assay": "signal quenchers or enhancers, Cy5 substrate/SSB – biochemical, NIH Clinical Collection, E. coli SSB, artefact control for HCV NS3 helicase inhibitor project (AID 743268)", "details": "Cy5-oligo bound E. coli SSB, fluorescence interference"}, "[9]": {"test_system": "Hepatitis C virus NS3 helicase", "assay": "blockers of NS3h binding to DNA – biochemical, fluorescence polarization, NIH Clinical Collection, primary screen (AID 743270)", "details": "NS3 helicase binding to Cy5-dT15 DNA, stronger effect = higher value, concentration not given here"}, "[10]": {"target": "Single-stranded DNA-binding protein (Escherichia coli (strain K12)) (UniProt P0AGE0)", "assay": "SSB-ssDNA binding inhibitors – biochemical, fluorescence polarization, NIH Clinical Collection, counter-screen for HCV NS3 helicase inhibitor project (AID 743271; in the data active = inhibition above about 28%)", "details": "E. coli SSB-DNA binding, stronger effect = higher value, concentration not given here"}, "[11]": {"assay": "compounds distorting NS3 helicase fluorescence signal – biochemical, NIH Clinical Collection, artefact control for HCV NS3 helicase inhibitor project (AID 743272)", "details": "fluorescence interference counterscreen, HCV NS3 helicase assay; stronger effect = lower value"}, "[12]": {"assay": "compounds altering circadian rhythm period length – cell-based, LOPAC library, luminescence reporter (AID 2774);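 note: values are relative to mean of DMSO wells on each plate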", "details": "circadian reporter cells, at 7 µM, actives lie on both sides"}, "[13]": {"test_system": "Hepatitis C virus NS3 helicase", "assay": "blockers of NS3h binding to ssDNA – biochemical, fluorescence polarization, LOPAC1280 library, primary screen (AID 687035; in the data active = inhibition above about 37%)", "details": "Purified HCV NS3 helicase, Cy5-dT15 ssDNA binding fluorescence polarization; stronger effect = higher value; concentration not given here"}, "[14]": {"assay": "compounds altering Cy5-DNA-NS3h complex signal – biochemical, LOPAC1280, artefact control for HCV NS3 helicase inhibitor project (AID 687037)", "details": "Cy5-DNA-NS3h complex fluorescence interference counterscreen"}, "[15]": {"assay": "blockers of cellular phospholipid synthesis – cell-based, LOPAC library, screen 4, primary screen (AID 1347384)", "details": "animal cells, phospholipid biosynthesis inhibition screen; at 10 µM"}}, "note": "For some assays here: Measured potencies and affinities stand elsewhere. Calls of active or inactive are those of the source. Unless noted, the rule behind the calls is not given here.", "data": [{"smiles": "COc1c2occc2cc2ccc(=O)oc12", "values": [{"measurement": "inhibition", "setting": "[1]", "result": 18.6, "unit": "%"}, {"measurement": "score", "setting": "[2]", "result": 0.85}, {"measurement": "rescue above control", "setting": "[3]", "result": 6.17}, {"measurement": "cytochrome c release ratio", "setting": "[4]", "result": 2.13}, {"measurement": "inhibition of aggregation", "setting": "[5]", "result": 72.4, "unit": "%"}, {"measurement": "glutamate uptake change", "setting": "[6]", "result": -3.48, "unit": "%"}, {"measurement": "aggregation suppression score", "setting": "[7]", "result": 0.937}, {"measurement": "fluorescence ratio", "setting": "[8]", "result": "0.98 (inactive)"}, {"measurement": "inhibition", "setting": "[9]", "result": "-3.18% (inactive)"}, {"measurement": "inhibition", "setting": "[10]", "result": "-5.05% (inactive)"}, {"measurement": "fluorescence ratio", "setting": "[11]", "result": "1.02 (inactive)"}]}, {"smiles": "CN1CCN(C2=Nc3cc(Cl)ccc3Nc3ccccc32)CC1", "values": [{"measurement": "inhibition", "setting": "[1]", "result": -23.8, "unit": "%"}, {"measurement": "score", "setting": "[2]", "result": 1.19}, {"measurement": "cytochrome c release ratio", "setting": "[4]", "result": 1.52}, {"measurement": "inhibition of aggregation", "setting": "[5]", "result": 65.4, "unit": "%"}, {"measurement": "glutamate uptake change", "setting": "[6]", "result": -8.51, "unit": "%"}, {"measurement": "aggregation suppression score", "setting": "[7]", "result": 1.14}, {"measurement": "period change", "setting": "[12]", "result": "0.13 h (inactive)"}, {"measurement": "inhibition", "setting": "[13]", "result": "-3% (inactive)"}, {"measurement": "fluorescence ratio (interference)", "setting": "[14]", "result": "1 (inactive)"}, {"measurement": "fluorescence ratio", "setting": "[8]", "result": "1.04 (inactive)"}, {"measurement": "inhibition", "setting": "[9]", "result": "-2.27% (inactive)"}, {"measurement": "inhibition", "setting": "[10]", "result": "-3.53% (inactive)"}, {"measurement": "fluorescence ratio", "setting": "[11]", "result": "1.01 (inactive)"}, {"measurement": "outcome", "setting": "[15]", "result": "inactive"}]}, {"smiles": "COc1ccc2cc([C@H](C)C(=O)O)ccc2c1", "values": [{"measurement": "inhibition", "setting": "[1]", "result": -27.8, "unit": "%"}, {"measurement": "score", "setting": "[2]", "result": 0.32}, {"measurement": "rescue above control", "setting": "[3]", "result": -11.2}, {"measurement": "cytochrome c release ratio", "setting": "[4]", "result": 0.95}, {"measurement": "inhibition of aggregation", "setting": "[5]", "result": 74, "unit": "%"}, {"measurement": "glutamate uptake change", "setting": "[6]", "result": 6.08, "unit": "%"}, {"measurement": "aggregation suppression score", "setting": "[7]", "result": 0.196}, {"measurement": "period change", "setting": "[12]", "result": "-0.095 h (inactive)"}, {"measurement": "inhibition", "setting": "[13]", "result": "-6% (inactive)"}, {"measurement": "fluorescence ratio (interference)", "setting": "[14]", "result": "1 (inactive)"}, {"measurement": "outcome", "setting": "[15]", "result": "inactive"}]}, {"smiles": "COc1cc(Cc2cnc(N)nc2N)cc(OC)c1OC", "values": [{"measurement": "inhibition", "setting": "[1]", "result": -19.7, "unit": "%"}, {"measurement": "score", "setting": "[2]", "result": 1.11}, {"measurement": "rescue above control", "setting": "[3]", "result": 11.6}, {"measurement": "cytochrome c release ratio", "setting": "[4]", "result": 0.82}, {"measurement": "inhibition of aggregation", "setting": "[5]", "result": 83.3, "unit": "%"}, {"measurement": "glutamate uptake change", "setting": "[6]", "result": -5.77, "unit": "%"}, {"measurement": "aggregation suppression score", "setting": "[7]", "result": 1.24}, {"measurement": "period change", "setting": "[12]", "result": "0.055 h (inactive)"}, {"measurement": "inhibition", "setting": "[13]", "result": "1% (inactive)"}, {"measurement": "fluorescence ratio (interference)", "setting": "[14]", "result": "1 (inactive)"}, {"measurement": "fluorescence ratio", "setting": "[8]", "result": "0.97 (inactive)"}, {"measurement": "inhibition", "setting": "[9]", "result": "-3.18% (inactive)"}, {"measurement": "inhibition", "setting": "[10]", "result": "0.29% (inactive)"}, {"measurement": "fluorescence ratio", "setting": "[11]", "result": "0.95 (inactive)"}, {"measurement": "outcome", "setting": "[15]", "result": "inactive"}]}, {"smiles": "CC(C)NCC(O)COc1cccc2[nH]ccc12", "note": "(stereo unspecified)", "values": [{"measurement": "inhibition", "setting": "[1]", "result": -39.9, "unit": "%"}, {"measurement": "score", "setting": "[2]", "result": 1.28}, {"measurement": "rescue above control", "setting": "[3]", "result": 3.36}, {"measurement": "cytochrome c release ratio", "setting": "[4]", "result": 0.95}, {"measurement": "inhibition of aggregation", "setting": "[5]", "result": 83.3, "unit": "%"}, {"measurement": "glutamate uptake change", "setting": "[6]", "result": 11.9, "unit": "%"}, {"measurement": "aggregation suppression score", "setting": "[7]", "result": 1.28}, {"measurement": "period change", "setting": "[12]", "result": "0.015 h (inactive)"}, {"measurement": "inhibition", "setting": "[13]", "result": "-5% (inactive)"}, {"measurement": "fluorescence ratio (interference)", "setting": "[14]", "result": "1 (inactive)"}, {"measurement": "fluorescence ratio", "setting": "[8]", "result": "0.9 (inactive)"}, {"measurement": "inhibition", "setting": "[9]", "result": "-5.91% (inactive)"}, {"measurement": "inhibition", "setting": "[10]", "result": "2.57% (inactive)"}, {"measurement": "fluorescence ratio", "setting": "[11]", "result": "0.9 (inactive)"}, {"measurement": "outcome", "setting": "[15]", "result": "inactive"}]}, {"smiles": "O=C(O)CCc1nc(-c2ccccc2)c(-c2ccccc2)o1", "values": [{"measurement": "period change", "setting": "[12]", "result": "0.145 h (inactive)"}, {"measurement": "inhibition", "setting": "[13]", "result": "-4% (inactive)"}, {"measurement": "fluorescence ratio (interference)", "setting": "[14]", "result": "1 (inactive)"}, {"measurement": "fluorescence ratio", "setting": "[8]", "result": "1.04 (inactive)"}, {"measurement": "inhibition", "setting": "[9]", "result": "1.19% (inactive)"}, {"measurement": "inhibition", "setting": "[10]", "result": "2.21% (inactive)"}, {"measurement": "fluorescence ratio", "setting": "[11]", "result": "0.94 (inactive)"}, {"measurement": "outcome", "setting": "[15]", "result": "inactive"}]}, {"smiles": "Cc1cc(NS(=O)(=O)c2ccc(N)cc2)no1", "values": [{"measurement": "inhibition", "setting": "[1]", "result": 23.4, "unit": "%"}, {"measurement": "score", "setting": "[2]", "result": 1.35}, {"measurement": "rescue above control", "setting": "[3]", "result": -4.83}, {"measurement": "cytochrome c release ratio", "setting": "[4]", "result": 0.69}, {"measurement": "inhibition of aggregation", "setting": "[5]", "result": 58.6, "unit": "%"}, {"measurement": "glutamate uptake change", "setting": "[6]", "result": 12.1, "unit": "%"}, {"measurement": "aggregation suppression score", "setting": "[7]", "result": 1.36}, {"measurement": "fluorescence ratio", "setting": "[8]", "result": "1.03 (inactive)"}, {"measurement": "inhibition", "setting": "[9]", "result": "0.45% (inactive)"}, {"measurement": "inhibition", "setting": "[10]", "result": "-0.48% (inactive)"}, {"measurement": "fluorescence ratio", "setting": "[11]", "result": "1 (inactive)"}]}, {"smiles": "O=C1CN(/N=C/c2ccc([N+](=O)[O-])o2)C(=O)N1", "values": [{"measurement": "inhibition", "setting": "[1]", "result": 27, "unit": "%"}, {"measurement": "score", "setting": "[2]", "result": 0.72}, {"measurement": "rescue above control", "setting": "[3]", "result": 4.47}, {"measurement": "cytochrome c release ratio", "setting": "[4]", "result": 0.76}, {"measurement": "inhibition of aggregation", "setting": "[5]", "result": 41.5, "unit": "%"}, {"measurement": "glutamate uptake change", "setting": "[6]", "result": 23.4, "unit": "%"}, {"measurement": "aggregation suppression score", "setting": "[7]", "result": 0.814}]}, {"smiles": "CN1[C@@H]2CC(OC(=O)[C@H](CO)c3ccccc3)C[C@H]1[C@@H]1O[C@@H]12", "note": "(stereo partly specified)", "values": [{"measurement": "fluorescence ratio", "setting": "[8]", "result": "0.95 (inactive)"}, {"measurement": "inhibition", "setting": "[9]", "result": "-1.98% (inactive)"}, {"measurement": "inhibition", "setting": "[10]", "result": "1.44% (inactive)"}, {"measurement": "fluorescence ratio", "setting": "[11]", "result": "0.9 (inactive)"}]}, {"smiles": "O=C(NCC1CCCCN1)c1cc(OCC(F)(F)F)ccc1OCC(F)(F)F", "note": "(stereo unspecified)", "values": [{"measurement": "period change", "setting": "[12]", "result": "0.075 h (inactive)"}, {"measurement": "fluorescence ratio", "setting": "[8]", "result": "1.08 (inactive)"}, {"measurement": "inhibition", "setting": "[9]", "result": "-15% (inactive)"}, {"measurement": "inhibition", "setting": "[10]", "result": "19.4% (inactive)"}, {"measurement": "fluorescence ratio", "setting": "[11]", "result": "0.81 (inactive)"}]}]}
